Rtt109 HAT inh – inhibitors of Candida albicans Rtt109/Vps75 histone acetyltransferase. Q5AAJ8. purified Rtt109/Vps75, ThioGlo CoA-SH fluorescence, 4 h. inhibition, % at 34.9 µM. 0.16% of 330,000 active. AID 540336;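 active = inhibition of at least 50% in every replicate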
rCAG RNA binder – r(CAG) repeat RNA binding | TO-PRO-1 dye displacement fluorescence | inhibition, % at 3 µM | 1.3% of 370,000 active;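 active = inhibition above the plate cutoff, the mean of all test compounds on that plate plus 3 SD, cut at about 35% in these data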;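 also: 0% = DMSO alone and 100% = 100 µM mitoxantrone as full dye displacement; higher means more dye released from RNA so lower well fluorescence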
PRMT1 inh – blocks human protein arginine methyltransferase 1 | Q99873 | recombinant PRMT1, activity-based probe fluorescence polarization | inhibition, % at 2.79 µM | 1.3% of 370,000 active | AID 652257;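 active = inhibition above about 21% made by adding two undisclosed values, limit read from the data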
ABHD5-PLIN5 inh – blocks binding of human ABHD5 to perilipin-5 | Q00G26+Q8WTS1 | Split G. princeps luciferase complementation, luminescence, 4 h | inhibition, % at 4 µM | 0.78% of 360,000 active | AID 602281;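 active = inhibition above the mean inhibition across every tested compound plus 3 SD, cut at about 22% in these data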;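 also: 0% = DMSO only wells and the 100% control is not disclosed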
LANA-H2B inh – blocks KSHV LANA binding to histone H2A/H2B. Q9QR71. cell-free LANA-H2A/H2B peptide, fluorescence polarization. 0.6% of 320,000 active. inhibition, % (no concentration beside the values); in the data active = inhibition mostly above about 10%, no sharp cut-off; inactive = mostly below about 6.7%
ALR inh – blocks human ALR sulfhydryl oxidase activity | P55789 | purified ALR, DTT oxidation, H2O2 HRP-luminol luminescence | inhibition, % (no concentration beside the values) | 3.8% of 290,000 active;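 active = mean replicate inhibition above about 79%, with every replicate also reaching it, limit read from the data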
Target sequence (P55789 whole entry, looked up): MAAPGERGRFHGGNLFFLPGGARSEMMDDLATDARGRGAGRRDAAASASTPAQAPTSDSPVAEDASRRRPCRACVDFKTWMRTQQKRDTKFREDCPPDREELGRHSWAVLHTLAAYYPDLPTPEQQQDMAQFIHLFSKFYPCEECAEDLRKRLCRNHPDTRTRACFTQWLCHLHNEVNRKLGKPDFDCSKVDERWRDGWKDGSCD
An asterisk follows results filed as active; i = inactive; / = no result given. Shown are actives, neighbours in structure and some others; about 5.9% of the full set was active somewhere.

SMILES	Rtt109 HAT inh	rCAG RNA binder	PRMT1 inh	ABHD5-PLIN5 inh	LANA-H2B inh	ALR inh
COc1ccc(OC)c(-c2nnc3n2N=C(c2ccc(OC)c(OCC4CC4)c2)CS3)c1	14	/	/	23*	-5	-1
O=C(Nc1cccc(C(F)(F)F)c1)OC1CCC12CCC(c1ccccc1)CC2 (stereo not given)	/	5	5	/	/	/
O=S1(=O)N[C@H](Cc2ccccc2)COc2cccc(F)c21	/	3	3	/	/	/
CCOC(=O)c1ccc(NC(=O)CSC(=S)N2CCOCC2)cc1	9	-6	-4	-4	-5	100*
CCN(CC)c1ccc(/C=N/NC(=O)c2ccco2)c(O)c1	-4	2	-2	-2	-13	97*
COC(=O)[C@]12CCCCC=C1N(Cc1cccc3ccccc13)C(=O)[C@H](CC(=O)N1CCN(C(=O)C3CC3)CC1)C2	/	7	1	9	/	/
Cc1cccc(-n2nc3c(c2NC(=O)c2ccco2)CSC3)c1C	-6	25	30*	-2	1	53
CC(C)CNS(=O)(=O)/C=C/c1cc2c(cc1CNC(=O)OC(C)(C)C)OCO2	/	5	0	/	/	/
CC(C)C[C@H]1COc2cccc(F)c2S(=O)(=O)N1Cc1cn(Cc2ccco2)nn1	/	2	0	/	/	/
COc1cc(/C=N/Nc2ccc([N+](=O)[O-])cc2S(=O)(=O)N2CCOCC2)cc(OC)c1OC	-5	1	-2	0	8	0
Cc1ccc(S(=O)(=O)N2CCC(C(=O)NCc3ccccc3Cl)CC2)cc1	-1	-4	0	0	93*	-5
COC(=O)C1=C(C)N(Cc2ccccc2C(F)(F)F)C(=NCc2ccccc2)NC1c1cccc(C(F)(F)F)c1 (stereo not given)	/	1	-5	/	/	/
CCOc1ccc2nc(NC(=O)CS(=O)(=O)c3ccc(C)cc3)sc2c1	4	9	3	-2	3	81*
COc1ccc(NC(=O)CSc2c3c(nc4ccccc24)CCC3)c(OC)c1	3	-3	0	5	-4	98*
Cc1ccc(C)c(NC(=O)CSc2cccc3cccnc23)c1	-1	-1	-1	-6	17*	0
Cc1c(C(=O)NN)[nH]c2ccc([N+](=O)[O-])cc12	/	18	-3	-1	2	2
CC(C)Cn1c(-c2csc3ccccc23)n[nH]c1=S	-22	5	3	-7	0	95*
O=C(CNC(=O)c1ccco1)Nc1ccc(N2CCCCCC2)cc1	-5	2	1	-4	-1	98*
O=C1CCN(Cc2ccccc2)C(=O)N1	-3	2	0	3	/	/
C=CCOc1ccc(CNc2ccc3[nH]c(=O)[nH]c3c2)cc1OC	-3	4	3	9	/	/
Cc1ccc(OCC(=O)NNC(=O)CCC(=O)NCc2ccccc2)cc1	-3	-5	-5	-3	-2	3
COc1ccccc1N1CCN(S(=O)(=O)CCNC(=O)c2cccs2)CC1	/	5	4	-2	/	/
c1ccc(-c2ccc3c(n2)CCCN3Cc2ccccn2)cc1	/	4	4	/	/	/
COc1ccc(N2CCN(CC(O)COCCOc3ccc(Br)cc3)CC2)cc1 (stereo not given)	-2	-6	-1	-2	4	97*
O=C(NNC(=S)NC(=O)c1ccccc1)c1ccc(O)cc1	-2	1	6	-13	3	99*
SMILES	Rtt109 HAT inh	rCAG RNA binder	PRMT1 inh	ABHD5-PLIN5 inh	LANA-H2B inh	ALR inh
c1ccc(Cn2c(Cn3c(-c4cnccn4)nc4ccccc43)nc3ccccc32)cc1	/	8	2	11	/	/
Cc1ccc(OCCCC(=O)NCc2ccco2)c(C)c1	/	/	/	/	1	95*
O=c1[nH]c2cc3c(cc2cc1C(c1nnnn1C1CCCCC1)N1CCSCC1)OCCO3 (stereo not given)	-21	8	22*	-15	8	/
COc1ccccc1NC(=O)OCCCN1CCC2(CCC(C)CC2)C1=O (stereo not given)	/	0	1	/	/	/
O=[N+]([O-])c1ccccc1-c1ccc(/C=N/n2cnnc2)o1	-4	6	0	-5	3	/
O=C(COc1ccc(Cl)cc1Cl)NCc1ccco1	-6	-3	-2	5	8	20
CC12CN3CC(C)(CN(C1)C3c1ccc(Br)cc1O)C2 (stereo not given)	-4	1	-2	0	-3	99*
CCN1CCN(C(=O)c2cc3c(-c4ccc(Cl)cc4)nn(C)c3s2)CC1	19	11	-5	17	-1	98*
CCc1ccc(NC(=O)CSc2nnc(CC)c(CC)n2)cc1	0	-1	-2	-4	-2	-12
